# Of roughly 8,800 targets only a part is listed; those with a hit were picked by preference. About 0.5% of all pairs of compound and target were hits. Values without a mark were called inactive.
# Compound: NCC(=O)Nc1ccc(-n2nc(C(F)(F)F)cc2-c2ccc3c(ccc4ccccc43)c2)cc1
# Assay: log2 fold change, soluble protein after heating vs DMSO (PISA); higher = thermal stabilisation; K562 lysate, 10 uM; active = over 0.2 and 3.5 SD of the protein, either way, in both replicates (recomputed)
# Procedure, shortened: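 K562 pellets were dounce-homogenised in PBS pH 7.4 with 1 mM MgCl2, and the crude extract at 1 mg/mL protein was treated with 10 μM compound for 30 min. Aliquots were heated for 3 min across 48°C-58°C, pooled, and brought to 0.5% NP-40 at 4°C; soluble protein was the supernatant after 21,000xg for 90 min. Soluble protein was quantified by TMTpro 16plex LC-MS/MS with channel sums equalised, and reported as log2 fold change in thermal stability against DMSO controls, with values from duplicates.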
# Chain of UniProt Q9BRA0 (Q9BRA0 whole entry, looked up): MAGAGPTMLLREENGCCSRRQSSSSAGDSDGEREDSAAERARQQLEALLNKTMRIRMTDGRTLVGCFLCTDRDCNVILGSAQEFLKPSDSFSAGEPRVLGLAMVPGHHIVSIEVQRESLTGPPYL
# Chain of UniProt P40261 (P40261 whole entry, looked up): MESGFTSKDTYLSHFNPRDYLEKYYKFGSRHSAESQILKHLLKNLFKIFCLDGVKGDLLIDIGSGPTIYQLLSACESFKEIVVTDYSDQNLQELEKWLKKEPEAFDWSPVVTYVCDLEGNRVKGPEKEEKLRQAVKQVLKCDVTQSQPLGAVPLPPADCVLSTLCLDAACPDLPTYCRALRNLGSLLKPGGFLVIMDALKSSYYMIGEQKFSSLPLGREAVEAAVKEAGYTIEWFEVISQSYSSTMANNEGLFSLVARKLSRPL
# Chain of UniProt Q9UFN0 (Q9UFN0 whole entry, looked up): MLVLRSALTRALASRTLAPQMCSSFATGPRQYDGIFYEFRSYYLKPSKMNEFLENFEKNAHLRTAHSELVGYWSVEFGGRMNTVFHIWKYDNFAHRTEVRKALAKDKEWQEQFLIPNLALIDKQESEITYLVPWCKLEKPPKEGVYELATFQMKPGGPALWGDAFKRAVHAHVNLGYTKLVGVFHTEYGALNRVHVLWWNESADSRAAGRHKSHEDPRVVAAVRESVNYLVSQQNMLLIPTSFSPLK
# Chain of UniProt Q9Y6R0 (Q9Y6R0 whole entry, looked up): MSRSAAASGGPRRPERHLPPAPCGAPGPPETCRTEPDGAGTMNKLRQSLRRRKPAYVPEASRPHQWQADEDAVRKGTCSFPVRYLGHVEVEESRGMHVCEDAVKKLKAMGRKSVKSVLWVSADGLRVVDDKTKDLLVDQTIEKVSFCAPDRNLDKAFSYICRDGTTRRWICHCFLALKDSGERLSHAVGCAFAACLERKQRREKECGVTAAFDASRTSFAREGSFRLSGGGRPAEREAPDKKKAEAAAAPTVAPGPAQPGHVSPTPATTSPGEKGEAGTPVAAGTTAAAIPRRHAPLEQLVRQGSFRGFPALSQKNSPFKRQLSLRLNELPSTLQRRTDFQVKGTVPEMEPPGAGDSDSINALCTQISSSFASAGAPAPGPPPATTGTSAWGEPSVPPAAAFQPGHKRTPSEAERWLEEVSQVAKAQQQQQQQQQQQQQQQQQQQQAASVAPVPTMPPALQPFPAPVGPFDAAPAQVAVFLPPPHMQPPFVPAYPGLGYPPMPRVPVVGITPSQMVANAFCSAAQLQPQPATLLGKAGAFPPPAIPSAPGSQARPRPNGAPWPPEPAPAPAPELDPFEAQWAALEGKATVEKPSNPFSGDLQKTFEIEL
# Chain of UniProt Q96DH6 (Q96DH6 whole entry, looked up): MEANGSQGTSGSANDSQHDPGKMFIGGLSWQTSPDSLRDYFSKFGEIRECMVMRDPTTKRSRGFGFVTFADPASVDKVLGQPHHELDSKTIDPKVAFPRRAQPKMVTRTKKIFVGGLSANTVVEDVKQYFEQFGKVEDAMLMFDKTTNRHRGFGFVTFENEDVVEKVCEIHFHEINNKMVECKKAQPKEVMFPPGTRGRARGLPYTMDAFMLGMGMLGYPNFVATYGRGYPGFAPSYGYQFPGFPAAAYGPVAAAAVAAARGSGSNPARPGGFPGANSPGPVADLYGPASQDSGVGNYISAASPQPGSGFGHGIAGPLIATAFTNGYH
# Chain of UniProt Q6GQQ9 (Q6GQQ9 whole entry, looked up): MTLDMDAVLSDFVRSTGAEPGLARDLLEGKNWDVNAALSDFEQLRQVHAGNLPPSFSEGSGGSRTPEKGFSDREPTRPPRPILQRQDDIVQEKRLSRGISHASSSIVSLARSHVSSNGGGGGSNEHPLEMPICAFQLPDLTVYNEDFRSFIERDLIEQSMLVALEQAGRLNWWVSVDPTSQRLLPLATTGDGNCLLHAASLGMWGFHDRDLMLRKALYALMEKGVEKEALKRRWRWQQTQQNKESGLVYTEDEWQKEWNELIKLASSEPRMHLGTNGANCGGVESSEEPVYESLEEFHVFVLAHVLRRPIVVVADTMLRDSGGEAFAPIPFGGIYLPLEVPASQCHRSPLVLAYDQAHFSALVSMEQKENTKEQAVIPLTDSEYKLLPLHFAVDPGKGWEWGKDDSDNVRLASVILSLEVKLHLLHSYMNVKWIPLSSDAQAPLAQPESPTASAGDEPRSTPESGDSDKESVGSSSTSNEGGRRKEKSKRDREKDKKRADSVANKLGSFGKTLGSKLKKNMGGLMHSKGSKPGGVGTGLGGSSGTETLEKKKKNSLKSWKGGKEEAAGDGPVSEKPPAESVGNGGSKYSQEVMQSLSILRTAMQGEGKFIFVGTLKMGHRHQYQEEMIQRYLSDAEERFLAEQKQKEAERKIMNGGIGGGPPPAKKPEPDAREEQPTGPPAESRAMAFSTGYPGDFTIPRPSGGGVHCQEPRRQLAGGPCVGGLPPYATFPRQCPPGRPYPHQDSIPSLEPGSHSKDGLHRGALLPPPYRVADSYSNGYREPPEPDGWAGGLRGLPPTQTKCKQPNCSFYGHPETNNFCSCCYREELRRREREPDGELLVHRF
# Chain of UniProt Q9Y639 (Q9Y639 whole entry, looked up): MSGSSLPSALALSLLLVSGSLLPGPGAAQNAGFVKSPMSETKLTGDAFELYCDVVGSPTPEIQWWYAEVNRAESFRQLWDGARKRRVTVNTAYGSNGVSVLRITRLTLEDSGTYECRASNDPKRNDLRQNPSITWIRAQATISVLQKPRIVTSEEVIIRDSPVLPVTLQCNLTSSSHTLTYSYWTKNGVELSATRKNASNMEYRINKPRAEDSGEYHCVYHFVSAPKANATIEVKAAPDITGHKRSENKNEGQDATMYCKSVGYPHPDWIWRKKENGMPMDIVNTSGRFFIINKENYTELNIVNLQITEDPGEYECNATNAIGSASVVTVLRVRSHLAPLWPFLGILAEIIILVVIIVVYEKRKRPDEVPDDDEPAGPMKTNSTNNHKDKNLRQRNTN
# Chain of UniProt Q9H857 (Q9H857 whole entry, looked up): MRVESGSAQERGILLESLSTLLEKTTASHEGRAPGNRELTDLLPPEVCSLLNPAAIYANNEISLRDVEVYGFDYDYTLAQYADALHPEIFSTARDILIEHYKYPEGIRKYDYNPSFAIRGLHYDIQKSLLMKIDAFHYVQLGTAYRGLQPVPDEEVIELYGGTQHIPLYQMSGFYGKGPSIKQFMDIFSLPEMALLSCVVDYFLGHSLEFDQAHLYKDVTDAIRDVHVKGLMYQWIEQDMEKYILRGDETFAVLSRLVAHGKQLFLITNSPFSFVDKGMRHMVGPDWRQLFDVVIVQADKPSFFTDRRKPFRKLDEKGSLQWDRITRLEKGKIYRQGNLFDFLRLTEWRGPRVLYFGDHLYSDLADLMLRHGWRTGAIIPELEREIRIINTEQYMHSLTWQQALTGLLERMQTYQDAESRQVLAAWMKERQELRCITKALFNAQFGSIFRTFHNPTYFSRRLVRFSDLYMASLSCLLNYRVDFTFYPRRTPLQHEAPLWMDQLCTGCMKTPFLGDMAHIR
# Chain of UniProt P49116 (P49116 whole entry, looked up): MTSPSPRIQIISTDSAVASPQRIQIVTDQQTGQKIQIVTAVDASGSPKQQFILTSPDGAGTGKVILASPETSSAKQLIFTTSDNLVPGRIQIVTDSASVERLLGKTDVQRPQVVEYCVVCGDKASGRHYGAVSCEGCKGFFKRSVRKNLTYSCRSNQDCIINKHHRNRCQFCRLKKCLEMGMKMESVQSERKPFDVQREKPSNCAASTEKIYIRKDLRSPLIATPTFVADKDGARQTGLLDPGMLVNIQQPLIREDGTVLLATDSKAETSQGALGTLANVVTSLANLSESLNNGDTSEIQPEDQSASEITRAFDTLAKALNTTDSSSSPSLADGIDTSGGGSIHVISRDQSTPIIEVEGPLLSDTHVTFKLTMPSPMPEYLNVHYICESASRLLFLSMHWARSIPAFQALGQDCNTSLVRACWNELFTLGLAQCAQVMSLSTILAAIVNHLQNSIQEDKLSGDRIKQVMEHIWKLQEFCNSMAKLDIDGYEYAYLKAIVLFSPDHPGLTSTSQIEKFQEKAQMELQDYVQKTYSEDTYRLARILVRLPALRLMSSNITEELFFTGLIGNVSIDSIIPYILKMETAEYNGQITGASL
# Chain of UniProt P03886 (P03886 whole entry, looked up): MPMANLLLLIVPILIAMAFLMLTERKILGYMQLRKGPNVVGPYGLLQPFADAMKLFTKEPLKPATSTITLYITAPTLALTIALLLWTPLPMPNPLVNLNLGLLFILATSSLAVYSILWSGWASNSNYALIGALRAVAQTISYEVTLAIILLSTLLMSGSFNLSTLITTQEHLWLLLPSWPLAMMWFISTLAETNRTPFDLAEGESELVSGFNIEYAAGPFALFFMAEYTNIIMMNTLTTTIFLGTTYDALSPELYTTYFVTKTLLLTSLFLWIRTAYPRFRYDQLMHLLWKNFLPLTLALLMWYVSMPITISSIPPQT
# Chain of UniProt Q96I59 (Q96I59 whole entry, looked up): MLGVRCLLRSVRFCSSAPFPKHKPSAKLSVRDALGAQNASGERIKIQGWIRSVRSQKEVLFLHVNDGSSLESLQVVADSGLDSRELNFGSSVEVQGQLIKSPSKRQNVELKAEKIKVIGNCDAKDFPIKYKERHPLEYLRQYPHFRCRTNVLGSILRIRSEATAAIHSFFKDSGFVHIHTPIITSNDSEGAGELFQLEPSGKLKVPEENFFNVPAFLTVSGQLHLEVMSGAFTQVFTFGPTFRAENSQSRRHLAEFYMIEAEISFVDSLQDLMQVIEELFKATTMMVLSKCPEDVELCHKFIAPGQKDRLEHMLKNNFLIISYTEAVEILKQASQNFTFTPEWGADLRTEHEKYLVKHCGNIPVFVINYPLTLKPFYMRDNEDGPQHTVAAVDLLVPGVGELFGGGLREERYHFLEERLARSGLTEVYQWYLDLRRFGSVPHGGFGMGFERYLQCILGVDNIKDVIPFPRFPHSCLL
# Chain of UniProt Q9NZJ9 (Q9NZJ9 whole entry, looked up): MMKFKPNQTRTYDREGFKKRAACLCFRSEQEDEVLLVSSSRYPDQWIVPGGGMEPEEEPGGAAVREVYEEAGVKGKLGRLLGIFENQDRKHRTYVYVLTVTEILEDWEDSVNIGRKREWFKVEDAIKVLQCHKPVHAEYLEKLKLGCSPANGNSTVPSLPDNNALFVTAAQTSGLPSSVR
row,Target,log2 fold change
1,MSI2 (UniProt Q96DH6),0.053
2,NUMBL (UniProt Q9Y6R0),0.04
3,NF1 (UniProt P21359),0.03
4,NIT2 (UniProt Q9NQR4),-0.001
5,NAA38 isoform 2 (UniProt Q9BRA0),-0.015
6,NQO1 (UniProt P15559),0.008
7,NNMT (UniProt P40261),0.014
8,NCAPG2 (UniProt Q86XI2),0.002
9,NARS2 (UniProt Q96I59),0.063
10,NCAPD2 (UniProt Q15021),-0.01
11,MYO1C (UniProt O00159),-0.017
12,NIPSNAP3A (UniProt Q9UFN0),0.03
13,OTUD7B (UniProt Q6GQQ9),0.044
14,MT-ND1 (UniProt P03886),0.002
15,NR2C2 isoform 2 (UniProt P49116),-0.024
16,NUDT4 isoform 2 (UniProt Q9NZJ9),0.057
17,NT5DC2 isoform 2 (UniProt Q9H857),0.013
18,NCAPH (UniProt Q15003),-0.031
19,MSH2 (UniProt P43246),0.006
20,NBN (UniProt O60934),-0.009
21,NPTN (UniProt Q9Y639),0.067
22,MTA3 (UniProt Q9BTC8),0.021
23,MRPS18A isoform 2 (UniProt Q9NVS2),0.008

# From the supplement of paper PMC10849652
